From PubChem
HT1080NT lethal – qHTS for induction of synthetic lethality in tumor cells producing 2HG: qHTS for the HT-1080-NT fibrosarcoma cell line; HT-1080-NT fibrosarcoma viability, CellTiter-Glo ATP luminescence, 48 h; Potency, µM (top dose mostly 46.1 µM), for the others: at the top dose activity, negative = less viability, actives largely listed as cytotoxic; 360,000 tested, 1.6% active;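 further: NT is the 2HG producing partner of a matched IDH1 knockdown line; potency means the concentration at half of the fitted maximal effect; 0% = DMSO-treated cells and -100% = media-only wells without cells; nearly all actives have a fitted effect of over 55% in size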
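Compounds were tested in concentration-response format on HT-1080-NT cells for 48 hours at 37 degrees C. Cell viability came from CellTiter-Glo luminescence; curves were classified by r2, response magnitude and activity.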
HepG2 viability – qHTS for Inhibitors of TGF-b: Cytotox Counterscreen; HepG2 CAGA-GFP viability, ATP luminescence, 18 h; Potency, µM (titrated, usually from 46.1 µM), without a hit: at the top dose activity change, negative = cytotoxicity, hits mostly cytotoxic; 410,000 tested, 0.76% active; further: potency means the concentration at half of the fitted maximal effect
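HepG2 CAGA-GFP cells (1000/well, DMEM with 1% FBS) received compound, then TGF-beta at 500 pg/mL final, and were incubated 18 hours at 37 degrees C. Viability was read by CellTiter-Glo luminescence. Media-only wells were set as complete cell-killing and DMSO as no toxicity.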
IL1B secr inh – qHTS for Inhibitors of Inflammasome Signaling: IL-1-beta AlphaLISA Primary Screen. THP-1 LPS/ATP IL-1B secretion, AlphaLISA, 16 h; active compounds read low. activity change, % at 57.5 µM. 360,000 tested, 4.7% active; in the data active means activity change below about -50%; inconclusive means mostly about -30% to -49%; further: on the % scale 0 is the no-effect control and ±100 the full control effect
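THP-1 cells pretreated 1 hr with compounds (up to 57.5 uM final), then stimulated with LPS (250 ng/mL final) plus ATP (1.25 mM final); secreted IL-1B measured by AlphaLISA after 16 hr, decreased signal indicating inhibition.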
HT1080 IDH1KD tx – qHTS for induction of synthetic lethality in tumor cells producing 2HG: qHTS for the HT-1080-IDH1KD cell line. 360,000 tested, 2% active. AID 686971, 2013. HT-1080 IDH1 knockdown viability, ATP luminescence, 48 h. Potency, µM (doses to about 46.1 µM), for inactives: top-dose activity, negative = toxicity, hits mostly cytotoxic;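 further: potency means the concentration at half of the fitted maximal effect; 0% = DMSO wells and -100% = cell-free medium wells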
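In this qHTS, HT-1080 cells depleted of IDH1 are exposed for 48 h at 37 °C to compound titrations. Toxicity is scored from CellTiter-Glo luminescence, with DMSO as full viability and medium alone as none.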
TGFb inhibitor – qHTS for Inhibitors of TGF-b. HepG2 CAGA-GFP TGF-b/SMAD3 reporter, GFP fluorescence, 18 h; TGF-beta stimulated, 500 pg/mL final. Potency, µM (highest dose often 46.1 µM), for inactives: at the top dose activity, negative = inhibition, hits mostly inhibitors. 410,000 tested, 1.2% active; further: potency means the concentration at half of the fitted maximal effect; on the % scale 0 is the no-effect control and ±100 the full control effect; nearly all actives have a fitted effect of over 65% in size
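Inhibition was scored as loss of TGF-beta-induced (500 pg/mL final, 18 hours, 37 degrees C) GFP in HEPG2 cells carrying a CAGA-GFP reporter, in DMEM with 1% FBS. Well GFP was summed per cell; Activity was normalised to unstimulated and stimulated DMSO wells, then concentration-response fitting.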
Giardia killer – Small Molecules that selectively kill Giardia lamblia: qHTS; Giardia lamblia trophozoite viability; AID 540267, 2011; activity change, % at 7.66 µM, hits read low; 340,000 tested, 0.15% active; in the data active means activity change below about -80%; inconclusive means between about -30% and that limit;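 further: parasites exposed to compound for two days anaerobically before the ATP read; on the % scale 0 is the no-effect control and ±100 the full control effect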
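Giardia trophozoites, 100 cells per well, were exposed to compounds for 48 hrs at 37 deg C under anaerobic conditions; viability was then read as ATP content by bioluminescence after 15-30 min at room temperature.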
Active calls of the source: *; i = inactive; ? = inconclusive; . = no result shown; [ ] = dose if it differs, or a comment. Hits are enriched below; roughly 6.5% of the tested compounds scored in any of these assays. Unless noted, the call rests on the fitted dose curve; in most records, active means well fitted curve in the direction sought with a large enough effect; inconclusive means small, poorly fitted or top-dose-only effect, or another doubt; inactive means no such curve, though single readings can be large; an effect the other way counts as inactive or inconclusive.

SMILES | HT1080NT lethal | HepG2 viability | IL1B secr inh | HT1080 IDH1KD tx | TGFb inhibitor | Giardia killer
COc1ccccc1[C@]1(C)ON(c2ccccc2C(F)(F)F)C1=O | ? | -21% | -100* | ? | ? | -2
CCC(/C=C1\Sc2ccc(OC)cc2N1CCO)=C\c1sc2ccc(OC)cc2[n+]1CCO | ? | -1% | -113* | ? | 0% | -1
Cc1ccc(C)c(NS(=O)(=O)c2cc3c(cc2Cl)NC(=O)CO3)c1 | . | -10% | . | . | -1% | .
CC(C)n1c(/N=C/c2ccccc2O)nc2ccccc21 | 0% | 0% | -2 | -1% | 1% | -4
COc1cc(C(=O)OC(C)C(=O)N2CCCC2)cc2c1OCCO2 (configuration not stated) | 12% | 5% | 5 | -1% | 7% | -15
COc1ccc(-c2nnc3sc(-c4cccs4)nn23)cc1OC | 8% | -16% | -52* | 9% | 11% | 1
Cc1c(C(=O)N(CCc2ccccc2)Cc2ccccc2)cccc1[N+](=O)[O-] | ? | -6% | -82* | ? | ? | -26
O=c1[nH]c2ccc(NCc3ccccc3OCc3ccc(Cl)cc3)cc2[nH]1 | 16µM* | -30% | 0 | ? | ? | -4
CN(C)S(=O)(=O)c1cccc(NC(=O)COC(=O)CCSc2ccc(Cl)cc2)c1 | 0% | 2% | 40 | 2% | 8% | -14
COc1ccccc1CNC(=O)N1CCN(c2ccccc2C)CC1 | 0% | 5% | 10 | -14% | 7% | -17
CCCCNC(=O)c1ccccc1C(=O)NC1(C(=O)NCCCC)CCCC1 | 0% | -2% | 2 | -12% | 1% | 3
Cc1c(N2C(=O)CSC2=S)c(=O)n(-c2ccccc2)n1C | -13% | -39% | -77* | -5% | -2% | 9
COc1ccc(/C=N/NC(=O)c2cc(OC)c(OC)c(OC)c2)cc1CN1CCc2cc(OC)c(OC)cc2C1C (configuration not stated) | ? | -34% | 26 | 13µM* | ? | -2
O=C(/C=C/c1ccc(Cl)c(Cl)c1)Nc1cccnc1 | 4% | 5% | -2 | 0% | -17% | -6
c1ccc(CCn2c3ccccc3c3nnc(SCc4ccc5nonc5c4)nc32)cc1 | ? | -32% | -4 | 7.1µM* | -5% | -14
Cc1[nH]c2ccccc2c1C(=O)CN1CCN(C/C=C/c2ccccc2)CC1 | 23µM* | -11% | ? | ? | -6% | 6
O=C(Nc1cccc(S(=O)(=O)N2CCOCC2)c1)c1cc([N+](=O)[O-])ccc1N1CCOCC1 | 0% | -4% | 5 | 0% | -1% | 9
Cc1ccc(SC(C)C(=O)O/N=C(\N)c2ccncc2)cc1 (configuration not stated) | 1% | -2% | 23 | -11% | -8% | -8
CCCc1cc(Nc2ccccc2)n2ncnc2n1 | 0% | -1% | -14 | 11% | 14% | -7
C(=C\c1ccccc1)/CN1CCN(C(c2ccccc2)c2nnnn2C2CCCCC2)CC1 (configuration not stated) | 21% | -1% | -29 | 7% | -6% | .
CCCOC1CCCN(C(=O)c2cc(COc3ccc(F)c(F)c3)on2)C1 (configuration not stated) | 0% | -7% | -9 | -1% | 3% | 8
COc1ccccc1C(=O)Nc1ccc(-c2nnn(CC(=O)N3CCN(C(=O)c4ccco4)CC3)n2)cc1 | -15% | -1% | -16 | -11% | 15% | -1
C[n+]1c(-c2ccccc2)cc2c(=Cc3ccc([N+](=O)[O-])cc3)c3ccccc3n21 | ? | -27% | -98* | ? | ? | -5
COc1ccc(C(=O)c2c(-c3ccc(OC)cc3)oc3ccc(-c4ccc(OC)nc4)cc23)cc1 | 0% | 1% | 31 | 5% | 3% | 35
CC1=NN(c2ccccc2)C(=O)C1N=Nc1ccccc1 (configuration not stated) | 22% | -14% | -7 | 3% | 0% | 4
SMILES | HT1080NT lethal | HepG2 viability | IL1B secr inh | HT1080 IDH1KD tx | TGFb inhibitor | Giardia killer
O=C(c1ccccc1)C1CN(c2ccccc2)CC1c1ccc(Cl)cc1 (configuration not stated) | -1% | 5% | 12 | 2% | -2% | -20
COc1cccc(-c2csc(N3CCN(C(=S)Nc4ccccc4Cl)CC3)n2)c1 | ? | -23% | -9 | -23% | ? | -9
COC(=O)C1=C(C)NC(=O)NC1c1ccc(N2CCC(c3ccccc3)=N2)cc1 (configuration not stated) | -25% | 11% | -69* | ? | -20% | 17
Fc1ccc(N2CCN(Cc3cccn3-c3nnc(N4CCN(C5CCCCC5)CC4)s3)CC2)cc1 | . | -34% | . | . | 18% | .
Cc1ccc2nc(Nc3ccc4[nH]c(=O)[nH]c4c3)c(-n3nc(C)cc3C)nc2c1 | ? | -92% | -90* | 4%[9.24 µM] | 72% | -17
Cc1ccc2nc(NC(=O)C3CCN(S(=O)(=O)c4cccs4)CC3)sc2c1 | ? | -10% | -76* | ? | 22% | 2
COCC(C)N=C1NN=C(c2c[nH]c3ccccc23)CS1 (configuration not stated) | 1% | -12% | -80* | -7% | -12% | 19
COc1ccc(C)cc1NC(=O)NC(C)c1ccc2c(c1)OCO2 (configuration not stated) | -10% | -7% | 4 | -2% | 2% | -4
Cc1nn(-c2ccc(F)cc2)c(-n2cccc2)c1C(=O)NCCCN1CCN(c2cccc(Cl)c2)CC1 | . | 18µM* | . | . | 11µM* | .
CC(C)c1nc(SCC(=O)c2ccc(F)cc2)c2ccccc2n1 | 1% | 1% | -57* | -5% | ? | 21
CC(C)(C)c1ccc(OCc2nc3ccccc3n2CCOc2ccccc2)cc1 | . | -36% | . | . | -13% | .
CCN(CC)CCN1C(=O)c2cccc3cc(N)cc(c23)C1=O | 33µM* | -13% | -78* | 33µM* | ? | 44
Cc1ccc(S(=O)(=O)Nc2cccc(C(=O)NCC(c3ccco3)N3CCCCC3)c2)cc1F (configuration not stated) | -4% | -37% | -66* | -6% | -24% | 10
